Bst PK mod = modulators of Bacillus stearothermophilus pyruvate kinase | purified pyruvate kinase, luminescence ATP production; ribose 5-phosphate activator present at AC10 | Potency, µM | 51,000 compounds, 1.2% hits; in the data active = potency below about 11 µM; inconclusive = mostly about 12 µM to 25 µM;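 the screen sought inhibitors and activators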;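 also: scaled between full activation by ribose 5 phosphate and full inhibition by luteolin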
FLuc inh = blocks Photinus pyralis firefly luciferase activity; 72,000 compounds, 2.2% hits; purified firefly luciferase, luminescence, 8 min; AID 411; Potency, µM (top dose mostly 57.1 µM), for the others: at the top dose activity change, negative = inhibition, usual class: inhibitors; P08659; active = well fitted inhibition curve with a large enough effect; inconclusive = small, poorly fitted or top-dose-only effect; also: % is scaled to controls: 0 for no effect and ±100 for the full control effect; nearly all actives have a fitted effect of over 40% in size
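Firefly luciferase (PKLight detection mix) with 10 uM ATP in pH 7.2 imidazole buffer (KCl, MgCl2, Tween 20, BSA). Compounds tested across a concentration series (qHTS). Luminescence read after 8 min at ambient temperature.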
GBA activity = alters purified human glucocerebrosidase activity; P04062; purified enzyme, resorufin glucoside fluorescence (screen aimed at inhibitors), 20 min; Potency, µM; 48,000 compounds, 1.1% hits; AID 360; in the data active = potency below about 15 µM; inconclusive = mostly about 16 µM to 33 µM;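 also: the screen sought inhibitors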
Target sequence (P04062 whole entry, looked up): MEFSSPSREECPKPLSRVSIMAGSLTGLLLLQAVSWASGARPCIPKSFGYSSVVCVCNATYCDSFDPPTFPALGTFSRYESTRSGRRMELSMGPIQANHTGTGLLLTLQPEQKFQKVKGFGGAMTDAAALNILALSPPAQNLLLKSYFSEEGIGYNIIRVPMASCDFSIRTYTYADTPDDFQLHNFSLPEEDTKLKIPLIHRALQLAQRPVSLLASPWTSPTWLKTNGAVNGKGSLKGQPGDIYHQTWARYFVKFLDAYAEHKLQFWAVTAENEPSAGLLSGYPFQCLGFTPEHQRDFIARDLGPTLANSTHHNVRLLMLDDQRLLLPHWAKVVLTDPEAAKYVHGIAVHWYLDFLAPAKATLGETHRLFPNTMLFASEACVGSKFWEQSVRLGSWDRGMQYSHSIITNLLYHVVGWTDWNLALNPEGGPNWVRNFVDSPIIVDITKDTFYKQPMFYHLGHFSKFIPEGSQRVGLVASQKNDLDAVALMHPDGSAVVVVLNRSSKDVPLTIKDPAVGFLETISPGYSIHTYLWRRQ
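Wild-type enzyme at 0.2 nM final in 50mM citric acid/KH2PO4, 10mM sodium taurocholate, 0.01% tween-20, pH 5.9, with resorufin beta-D-glucopyranoside at 30 uM final. Compounds titrated, 20 min at RT, red fluorescence read; AC50 from titration.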
Starred values were filed as active, the others as inactive; i = inactive; u = inconclusive; x = no result shown; [ ] = dose if it differs, or a comment. Shown are actives, neighbours in structure and some others; about 3.4% of the full set was active somewhere. Potency is read from the fitted curve at half-maximal effect.

SMILES | Bst PK mod | FLuc inh | GBA activity
CC(=O)NCCNc1ncncc1-c1ccccc1CN(C)C | x | -0.4%[2.29 µM] | x
Cn1c(=O)n(Cc2ccccc2F)c(=O)c2c1nc1n2CCCN1CCc1ccccc1 | >57 | -0.6% | 13.5*
CC(=O)OC[C@@H]1O[C@H](C/C=N\O[C@@H]2O[C@H](COC(C)=O)[C@@H](OC(C)=O)[C@H](OC(C)=O)[C@H]2OC(C)=O)C=C[C@@H]1OC(C)=O | x | 0.9%[11.4 µM] | x
CC1CC2(CC(C)(C(=O)CSc3nc4ccccc4s3)OC2=O)C(=O)O1 (stereo not drawn) | i | 0.9% | x
CCOC(=O)N1CCN(C(=O)c2ccc3nc(N4CCC(C)CC4)sc3c2)CC1 | >57 | -4.0% | >76.9
COc1ccc(-c2noc(-c3cccc(Cl)c3)n2)cc1OC | >57 | 1.4% | i
C[C@@H]1c2ccccc2Cn2cc3c(c21)C(=O)c1cccc(OP(=O)(O)OCc2ccccc2)c1C3=O | x | -0.3%[11.4 µM] | x
CC(=O)Nc1ccc(-c2nc3c(C)cccc3[nH]2)cc1 | x | 3.16µM* | u
Cc1nc2cnc(N(C)C)nc2n(C[C@H]2CCCO2)c1=O | x | 2.1%[11.4 µM] | x
COc1ccc(-n2c(SCC(=O)NCC3CCCO3)nc3n[nH]c(C)c3c2=N)cc1 (stereo not drawn) | >57 | -1.1% | >76.9
CCNc1nc(-c2ccc(Cl)cc2)cs1 | 10.1* | 12.6µM* | >76.9
COc1ccc(-n2c(=O)c(CCc3ccccc3)nc3cnc(N4CCNCC4)nc32)cc1 | x | 0.7%[11.4 µM] | x
Cc1ccc(CSC(N)=Nc2ccccc2)cc1C | x | -1.1%[11.4 µM] | x
Cc1ccc(Nc2nc(CSc3nnnn3C)cs2)cc1 | u | 12.6µM* | >76.9
COc1ccc(-c2cc(C(N)=O)nc(N3CCCCCC3)n2)cc1 | u | 7.94µM* | >76.9
CC(=O)Nc1ccc(S(=O)(=O)N2CCN(c3cccc(C)c3C)CC2)cc1 | x | 3.5% | x
N=c1n(CCN2CCOCC2)c2ccccc2n1CC(=O)c1ccc(Cl)c(Cl)c1 | 3.12* | 1.9% | x
O=C(Cn1c(=O)[nH]n(-c2ccccc2)c1=O)N1CCCc2ccccc21 | >57 | -0.2% | 8.96*
O=C1C(C=NCc2ccco2)=C(O)c2ccccc21 | x | 12.6µM* | x
C/C(CCN1CCc2nc(-c3ccccc3)c(-c3ccccc3)cc2C1)=N\O[C@@H](C)CN1CCCc2nc(C)c(C)cc21 | x | 0.4%[11.4 µM] | x
Cc1ccc(C(=O)/C=C/Nc2ccccc2C(N)=O)o1 | 6.15* | 6.31µM* | >76.9
CCn1cc(C(=O)O)c(=O)c2ccc(Cc3ccccc3)nc21 | x | 2.9% | x
Cc1ccc(N(CC(=O)NC2CCCCCC2)S(=O)(=O)c2c(C)nn(C)c2C)cc1 | >57 | 0.3% | 14.6*
COc1cccc(N2CCN(Cc3nc(N)nc(Nc4ccccc4)n3)CC2)c1 | >57 | 5.8% | 2.91*
COc1ccc(C(=O)N2CCC3(CC2)CN(c2ccccc2)C3)cc1 | x | -8.2%[11.4 µM] | x
SMILES | Bst PK mod | FLuc inh | GBA activity
c1ccc(Nc2nc(-c3cccnc3)nc3ccccc23)cc1 | x | -1.1%[2.29 µM] | x
N#Cc1ccccc1-c1cncnc1NCc1cccnc1 | x | -2.1%[2.29 µM] | x
Cc1cc(N2CCN(C)CC2)nc2ccc(NC(=O)CCC(=O)NCCC3=CCCCC3)cc12 | >57 | 2.1% | u
O=C(CSc1nc2c(cnn2-c2ccc(F)cc2)c(=O)[nH]1)N1CCCc2ccccc21 | >57 | 3.6% | x
Cc1ccc2nc(-c3cccnc3)oc2c1 | i | 25.1µM* | >76.9
Clc1ccc(OCc2nnc(-c3ccccc3Br)o2)cc1 | >57 | 2.0% | >76.9
Cc1nc2cnc(Oc3ccccc3)nc2n(CCC#N)c1=O | x | -0.2%[11.4 µM] | x
COc1ccccc1CNc1ncnc2ccc(-c3ccc(C(=O)N(C)C)cc3)cc12 | x | -1.2%[2.29 µM] | x
COCc1nnc(NC(=O)c2ccco2)s1 | >57 | -0.9% | >76.9
COc1ccc(-c2nn3c(-c4ccc(F)cc4)nnc3s2)cc1 | x | 1.3% | >76.9
O=S(=O)(c1ccc2c(c1)OCCO2)N1CCN(c2nc3ccccc3s2)CC1 | >57 | 0.1% | >76.9
Oc1ccc(Nc2nc(N3CCCC3)c3ccccc3n2)cc1 | i | -9.8% | 8.85*
CC(=O)Nc1ccc2oc(-c3ccccc3Br)nc2c1 | u | 10µM* | >76.9
CCOc1ccccc1O[C@@H](c1ccccc1)[C@@H]1CNCCO1 | x | -0.2% | x
CCNc1ncc2nc(-c3ccc(OC)cc3)c(=O)n(CCc3ccccc3)c2n1 | x | -2.2%[11.4 µM] | x
COc1cc2c(C#N)c(N3CCCCC3)nc(N)c2c(N)n1 | i | 20µM* | u
Cc1cc(NC(=O)NC(=O)c2ccc(F)cc2F)n[nH]1 | x | 15.8µM* | >76.9
CC(=O)N(C)c1nc(-c2ccc(Cl)cc2)cs1 | >57 | -7.5% | >76.9
C/C(CCN1CCCCc2nc(C)c(C)cc21)=N\OC[C@@H](O)COCc1ccco1 | x | -2.7%[11.4 µM] | x
CCOC(=O)c1ccccc1NC(=O)CSc1ncc(C(=O)OCC)c(N)n1 | >57 | 5.7% | >76.9
CCOc1ccc(C(=O)Nc2nnc(C)s2)cc1OCC | x | -2.7% | x
O=C(Nc1nccs1)C1CCCN1S(=O)(=O)c1ccc(Cl)cc1 (stereo not drawn) | 10.4* | 2.1% | >76.9
CCc1cc(C(=O)Cc2ccc(F)cc2)c(O)cc1O | x | 0.4% | x
CCNc1ncc2nc(-c3cc(F)cc(F)c3)c(=O)n(C3CC3)c2n1 | x | 1.2%[11.4 µM] | x
COc1nc(-c2ccc(C)cc2)ccc1-c1noc(-c2cccnc2)n1 | >57 | 2.3% | 12.2*
SMILES | Bst PK mod | FLuc inh | GBA activity
O=c1c2c(nc3c(-c4ccccc4)c[nH]n13)CCCC2 | x | -0.1% | x
Cc1ccc(NC(=O)CCn2cnc3ccccc3c2=O)cc1Cl | >57 | 0.7% | 6.51*
CCOC(=O)CSc1nc2cc(OCC)ccc2cc1C#N | >57 | -1.9% | >76.9
O=C(c1ccncc1)N1CCC2(CCCN(c3ccccn3)C2)CC1 | x | 1.0%[11.4 µM] | x
Cc1sc2nc3c4ccccc4c(NCc4ccco4)nn3c(=O)c2c1C | 1.96* | u | u
C[C@@H]1[C@H](C)CC[C@@]2(C(=O)O[C@H]3O[C@@H](CO[C@H]4O[C@@H](CO)[C@@H](O[C@H]5O[C@@H](C)[C@@H](O)[C@@H](O)[C@@H]5O)[C@@H](O)[C@@H]4O)[C@@H](O)[C@@H](O)[C@@H]3O)CC[C@]3(C)C(=CC[C@H]4[C@@]5(C)C[C@@H](O)[C@@H](O)[C@](C)(CO)[C@@H]5CC[C@@]43C)[C@@H]12 | x | -0.4%[25.5 µM] | x
c1cn(CCCNc2ncnc3nc[nH]c23)cn1 | x | 2.51µM* | x
CCOc1ccc2nc(N3CCC(C(=O)N4CCN(C(=O)c5ccco5)CC4)CC3)sc2c1 | x | 7.94µM* | x
COc1ccccc1-c1nc(NC2CC2)c2ccccc2n1 | x | 1.0%[2.29 µM] | x
CC1(C)S[C@@H]2[C@H](NC(=O)[C@@H](NC(=O)N3CCNC3=O)c3ccccc3)C(=O)N2[C@H]1C(=O)O | x | 0.6%[25.5 µM] | x
Cc1nc2cnc(N3CCOCC3)nc2n(CCc2ccccc2)c1=O | x | 1.5%[11.4 µM] | x
C=Cc1c(C)c2cc3[nH]c(cc4nc(cc5nc(cc1[nH]2)C(C)=C5CCC(=O)O)C(CCC(=O)O)=C4C)c(C)c3C=C | x | -19.3% | x
Cc1nc(N)sc1-c1csc(N(C)c2ccc(O)cc2)n1 | i | 12.6µM* | x
Cc1ccc(-c2cn3c(n2)CCCC3)cc1 | >57 | -1.0% | >76.9
CC(C)(C)n1ncc2c(=O)n(CC(=O)NCc3ccccc3)cnc21 | x | 20µM* | >76.9
NC(CSS(=O)(=O)O)=N[C@@H]1C[C@H]2CC[C@@H]1C2 | x | 3.8%[11.4 µM] | x

Screening results from PubChem BioAssay.
